Results published in PubChem BioAssay AID602141 (Sanford-Burnham Center for Chemical Genomics, 2011).
About 1,300 (0.36%) of roughly 360,000 compounds were called active. The full list was thinned out, with actives kept by preference. Values without a mark were called inactive.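 How the source made its calls: active means corrected activity change at or below -50% at 5 µM; inactive means the rest.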

Test: cytotoxicity in KKLEB CF airway cells, primary screen, cytotoxicity control for CF NF-kB inhibitor project, cell-based, uHTS, fluorescence assay plates (AID 602141)
Settings: KKLEB CF airway cells viability, ATPlite luminescence, overnight; at 5 µM; stronger effect = lower value; cells stimulated with P. aeruginosa culture filtrate

Question: For `CCOc1ccc(S(=O)(=O)NCc2ccc3c(c2)OCO3)cc1C`, which activity change (cytotoxicity) is on record?
Answer: -0.2%

Question: For `CCCn1nnc2sc3c(c2c1=O)CCC(C)C3` (centres undefined), which activity change (cytotoxicity) is on record?
Answer: -55.8% (active)

Question: For `S=C(NN=Cc1ccccn1)Nc1ccccn1`, which activity change (cytotoxicity) is on record?
Answer: -63.5% (active)

Question: For `Cc1ccc2nc(-c3ccco3)c(Cc3cccc(Cl)c3)n2c1`, which activity change (cytotoxicity) is on record?
Answer: 6.4%

Question: With `Cc1ccc(/C=N/NC(=O)Cn2ccc(C(F)(F)F)n2)o1` as the molecule, how does the activity change (cytotoxicity) read?
Answer: 10.5%

Question: Which activity change (cytotoxicity) does the source give for `CCCOc1ccc(C(=O)C(CCC(CNCC)C(=O)c2ccc(OCCC)cc2)CNCC)cc1` (centres undefined) here?
Answer: -58.6% (active)

Question: For `C=CCn1c(C2CC(=O)N(c3ccc(C)cc3)C2)nc2ccccc21` (centres undefined), which activity change (cytotoxicity) is on record?
Answer: 1.2%

Question: For `CC(=O)N(CN1C(=O)C2CC=CCC2C1=O)c1cccc(Cl)c1` (centres undefined), which activity change (cytotoxicity) is on record?
Answer: 8.7%

Question: For `c1ccc(CSc2ncnc3c2sc2nc(N4CCOCC4)c4c(c23)CCCC4)cc1`, which activity change (cytotoxicity) is on record?
Answer: -51% (active)

Question: With `Cc1csc(NC(=O)CSc2nc(=O)cc(N)n2-c2ccc(F)cc2)n1` as the molecule, how does the activity change (cytotoxicity) read?
Answer: -0.9%

Question: For `CC(C)CCOc1ccc(C(=O)C[N+]2(C)CCOCC2)cc1`, which activity change (cytotoxicity) is on record?
Answer: 1.8%

Question: Which activity change (cytotoxicity) does the source give for `Cc1cc(C)c2c(=O)n3c(nc2c1)C(CC(C)C)NC(=O)c1cc2ccccc2cc1-3` (centres undefined) here?
Answer: -9%

Question: Which activity change (cytotoxicity) does the source give for `O=C(Nc1cccc2ccccc12)NC1CC1` here?
Answer: 1%

Question: With `Cc1noc(C)c1C(=O)OC(C)C(=O)Nc1ccc2c(c1)OCO2` (centres undefined) as the molecule, how does the activity change (cytotoxicity) read?
Answer: 1.3%

Question: Which activity change (cytotoxicity) does the source give for `CC(=O)Nc1ccc(SCC(=O)NC(=O)c2ccc(Cl)cc2)cc1` here?
Answer: 8%

Question: With `Nc1ncnc2c1ncn2[C@@H]1O[C@H](C(=O)NS(=O)(=O)c2c(Cl)nc3sccn23)[C@@H](O)[C@H]1O` as the molecule, how does the activity change (cytotoxicity) read?
Answer: -8.7%

Question: For `CN1c2ccc(C=O)c3c(C=O)ccc(c23)N(C)C1(C)C`, which activity change (cytotoxicity) is on record?
Answer: -67.5% (active)

Question: Which activity change (cytotoxicity) does the source give for `O=C(CNC(=O)c1cc(S(=O)(=O)N2CCOCC2)ccc1N1CCCC1)Nc1ccc(F)c(F)c1` here?
Answer: 8%

Question: Which activity change (cytotoxicity) does the source give for `CCN(CC)c1nc(-c2ccccc2)cc(C(F)(F)F)c1C#N` here?
Answer: 9.1%

Question: With `O=C(Nc1ccc(Br)cc1)c1cc(S(=O)(=O)Nc2ccccn2)ccc1Cl` as the molecule, how does the activity change (cytotoxicity) read?
Answer: -6.3%

Question: With `COc1ccc(C)cc1NC(=O)CCCN1C(=O)NC(C)(C)C1=O` as the molecule, how does the activity change (cytotoxicity) read?
Answer: 9.3%

Question: Which activity change (cytotoxicity) does the source give for `COc1ccc(C(CCN(Cc2ccc(OC)c(OC)c2)C(=O)CCl)c2ccccc2)cc1` (centres undefined) here?
Answer: -76.9% (active)

Question: For `CC(C)c1ccc(/C=C2\NC(=O)NC2=O)cc1`, which activity change (cytotoxicity) is on record?
Answer: 11.8%

Question: For `O=C(Nc1nnc(SCc2ccccc2Cl)s1)c1cccc([N+](=O)[O-])c1`, which activity change (cytotoxicity) is on record?
Answer: -35.3%

Question: With `O=C(Nc1cccc2ccccc12)c1onc2c1CCCC2` as the molecule, how does the activity change (cytotoxicity) read?
Answer: 5.7%

Question: For `Cc1cccc(-n2ncc(Cl)c(Cl)c2=O)c1`, which activity change (cytotoxicity) is on record?
Answer: -97.1% (active)

Question: With `CC(CN1CCCCC1)OC(=O)c1ccccc1Cl` (centres undefined) as the molecule, how does the activity change (cytotoxicity) read?
Answer: 0.5%

Question: Which activity change (cytotoxicity) does the source give for `CC(=O)c1cccc(-c2cnc3c(NC=O)cc(-c4ccc(N(C)C)cc4)cn23)c1` here?
Answer: -27.1%

Question: With `O=C(C=CC(=O)Nc1ccc(F)cc1F)Nc1ccc(F)cc1F` as the molecule, how does the activity change (cytotoxicity) read?
Answer: -11%

Question: For `O=C(Nc1ccccc1Cl)/C(Cl)=C(\Cl)S(=O)c1ccccc1` (centres undefined), which activity change (cytotoxicity) is on record?
Answer: -100% (active)

Question: Which activity change (cytotoxicity) does the source give for `CC(=O)Nc1cccc(-c2cc(NC=O)c3ncc(-c4ccc(F)c(Cl)c4)n3c2)c1` here?
Answer: 0.8%

Question: With `CC(=O)NC(c1cccc(F)c1)c1nc(-c2cccc(F)c2)cs1` (centres undefined) as the molecule, how does the activity change (cytotoxicity) read?
Answer: -3.6%

Question: With `CSc1cccc(NC(=O)CN2C(=O)COc3ccc(S(=O)(=O)N4CCOCC4)cc32)c1` as the molecule, how does the activity change (cytotoxicity) read?
Answer: 6.5%

Question: For `O=C(N/N=C/c1ccccn1)c1cccc(NC(=O)c2ccc(Cl)cc2)c1`, which activity change (cytotoxicity) is on record?
Answer: -1.1%

Question: For `CCCNC(=O)c1c(Cl)cnn1-c1ccc(C)cc1`, which activity change (cytotoxicity) is on record?
Answer: 8.9%

Question: With `COc1ccc(S(=O)(=O)n2cnc3ccccc32)c(C)c1` as the molecule, how does the activity change (cytotoxicity) read?
Answer: 0.5%

Question: For `CCCSc1nsc(N)n1`, which activity change (cytotoxicity) is on record?
Answer: -4.9%

Question: For `CCCCC(c1nnnn1CS(=O)(=O)c1ccc(C)cc1)N1CCC(C(N)=O)CC1` (centres undefined), which activity change (cytotoxicity) is on record?
Answer: -15%

Question: With `CCOC(=O)C1CCCN(C(=O)C2CCN(c3nnc(-n4cccc4)s3)CC2)C1` (centres undefined) as the molecule, how does the activity change (cytotoxicity) read?
Answer: -8.3%

Question: For `CCOc1ccc(NC(=O)CSc2nc3ccccc3c(=O)n2Cc2cccs2)cc1`, which activity change (cytotoxicity) is on record?
Answer: -54.6% (active)

Question: With `Cc1ccccc1C(CC(=O)c1cccs1)C(C#N)C#N` (centres undefined) as the molecule, how does the activity change (cytotoxicity) read?
Answer: -51.2% (active)

Question: With `COc1ccc(C(C(=O)NC2CCCCC2)N(C(=O)CCl)c2ccccc2Cl)cc1` (centres undefined) as the molecule, how does the activity change (cytotoxicity) read?
Answer: 4.1%

Question: Which activity change (cytotoxicity) does the source give for `CN(C)/C=C(/C(=O)c1ccc(Cl)c(Cl)c1)c1nnnn1-c1ccccc1` here?
Answer: 7.2%

Question: With `CCOC(=O)C1(Cc2cccc(OC)c2)CCN(Cc2csc(C(C)=O)c2)CC1` as the molecule, how does the activity change (cytotoxicity) read?
Answer: -6%

Question: With `Oc1ccc(Br)cc1/C=N/Nc1ccccn1` as the molecule, how does the activity change (cytotoxicity) read?
Answer: -94.7% (active)

Question: With `COc1ccc(C2SCCN2S(=O)(=O)c2ccccc2)cc1OC` (centres undefined) as the molecule, how does the activity change (cytotoxicity) read?
Answer: -14.9%

Question: Which activity change (cytotoxicity) does the source give for `COC(=O)C1=C(NC(=O)C(C)(C)C)CCS1` here?
Answer: 2.3%

Question: Which activity change (cytotoxicity) does the source give for `Cc1c2cn[nH]c(=O)c2c(C)n1Cc1ccc(F)cc1` here?
Answer: -2.2%

Question: Which activity change (cytotoxicity) does the source give for `O=C(/C(=C/c1cccc(Cl)c1)c1nc2ccccc2[nH]1)c1ccccc1` here?
Answer: -62.2% (active)

Question: With `O=C(COC(=O)c1cccc(Br)c1)Nc1cccc2c1C(=O)c1ccccc1C2=O` as the molecule, how does the activity change (cytotoxicity) read?
Answer: -17.2%

Question: With `CCOc1ccc(NC(=O)CN(C)C(=O)Cn2c(=O)cnc3ccccc32)cc1OCC` as the molecule, how does the activity change (cytotoxicity) read?
Answer: 3.8%

Question: Which activity change (cytotoxicity) does the source give for `O=C(CSc1nnc(N2CCOCC2)n1-c1cccc(F)c1)N1CCN(c2ccccn2)CC1` here?
Answer: -2.4%

Question: For `COc1cc(SC)ccc1C(=O)Nc1nc(C)cs1`, which activity change (cytotoxicity) is on record?
Answer: -88.8% (active)

Question: Which activity change (cytotoxicity) does the source give for `COc1ccccc1NC(=O)C1CCN(C(=O)c2ccc(C(C)(C)C)cc2)CC1` here?
Answer: 3.1%
